Source: PubChem BioAssay (NCI)
About 83,000 compounds went through this panel and 20% of them were active in at least one assay; those are over-represented in the sample as a whole.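 Results are percent growth after 48 hours of single-concentration exposure. 100 means growth as in untreated cells, lower positive values show inhibition; negative values down to -100 show cell death.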 Calls of active or inactive are those of the source.

The compounds below were run on HOP-92 NSCLC (assay: NCI-60 one-dose screen, 48 h (100 = growth as untreated, 0 = no growth, -100 = all killed)). Conditions: 10 µM.
Description: Growth inhibition of the HOP-92 human Non-Small Cell Lung tumor cell line is measured as a screen for anti-cancer activity. Cells are grown in 96 well plates and exposed to the test compound for 48 hours. Compounds are tested at a single concentration, which is 10^-5 M for most compounds. The reported endpoint is percent growth (GI% or GIPRCNT), where numbers from 0 - 100% represent growth inhibition, and numbers from -100% - 0 represent cell death. For example, a value of 40 represents 60% growth inhibition. A value of 0 means no net growth occurred over the course of the experiment. A value of -40 indicates 40% of cells at the beginning of the experiment died by the end of the experiment. A value of -100 means all cells are dead at the end of the experiment.
NCI-60 Human Tumor Cell Lines Screen was performed using the standard one-dose NCI protocol, which is described in more detail at https://dtp.cancer.gov/discovery_development/nci-60/default.htm.
Compounds with GIPRCNT values below 10 were considered active. Activity score was based on GIPRCNT using the following formula: […]
Score is 0 for GIPRCNT values of 100 or above, 50 for GIPRCNT values of 0, and 100 for GIPRCNT values of -100.

Row | SMILES | growth
1 | Cc1ccc(CSc2nc(-c3ccc(F)cc3)c(C#N)c(=O)[nH]2)cc1 | 96.7% (inactive)
2 | O=C(NCCCCC(c1ccc(F)cc1)c1ccc(F)cc1)NCCCc1cccnc1 | 19.4% (inactive)
3 | O=C(CSc1nnc(-c2ccc3nc(-c4ccc(Cl)cc4)[nH]c3c2)o1)Nc1ccc(Cl)cc1 | -6.37% (active)
4 | CO[C@@H]1CSSC1Cn1nc(-c2ccc(Oc3ccccc3)cc2)c2c(N)ncnc21 (stereo not given in full) | 35.9% (inactive)
5 | CO[C@@H]1CSS[C@H]1Cn1nc(-c2ccc(Oc3ccccc3)cc2)c2c(N)ncnc21 | 57.9% (inactive)
6 | COc1ccc2[nH]c(=O)c(CSc3cccc(N)c3)cc2c1 | 76.5% (inactive)
7 | C#CCNC(=O)CCC(=O)OC[C@]12CC[C@@H](C(=C)C)[C@@H]1C1CC[C@@H]3[C@@]4(C)CCCNC(C)(C)[C@@H]4CC[C@@]3(C)[C@]1(C)CC2 (stereo not given in full) | -14.4% (active)
8 | N#Cc1c(-c2ccc(F)cc2)nc(SCc2ccc(F)cc2)nc1N1CCOCC1 | 34.3% (inactive)
9 | CC[C@]12C=CCN3CC[C@@]4(c5cc(C#CCNc6ccc(C)c(Nc7nccc(-c8cccnc8)n7)c6)c(OC)cc5N(C)[C@H]4[C@@](O)(C(=O)OC)[C@@H]1OC(C)=O)C32 (stereo not given in full) | 42.2% (inactive)
10 | CC(=O)Nc1nc(-c2ccc(N3CCN(C)CC3)c(NS(=O)(=O)c3ccc(C(F)(F)F)cc3)c2)cs1 | 9.58% (active)
11 | O=C(NO)c1ccc(CN2CCN(c3nc(-c4ccccc4)c4ccccc4n3)CC2)cc1 | 37% (inactive)
12 | C=C[C@@]12CN3CC[C@]1(O)[C@@](C(=O)OC)(CO2)c1[nH]c2ccccc2c1C3 | 54.9% (inactive)
13 | COc1cc(/C=C/C(=O)c2ccc(S(=O)(=O)NCCNc3nc(Nc4ccc(F)cc4)nc(N(C)C)n3)cc2)cc(OC)c1OC | 60.4% (inactive)
14 | Cc1nc(Nc2nc(C)c3ccc(OCCN4CCOCC4)cc3n2)[nH]c(=O)c1C | 3.9% (active)
15 | COc1ccc(-c2cc(C(=O)N=Nc3c(O)[nH]c4ccccc34)c3ccccc3n2)cc1 | -46.5% (active)
16 | COc1ccc(C2N(c3ccc(Br)cc3)N=C(C(C)=O)N2[C@H]2[C@H](OC(C)=O)O[C@H](COC(C)=O)[C@@H](OC(C)=O)[C@@H]2OC(C)=O)cc1 (stereo not given in full) | 79.2% (inactive)
17 | CC(C)Sc1nc(NC2CC2)c(C#N)c(-c2ccccc2)n1 | 58.4% (inactive)
18 | Oc1ccc(/C=C2\CCCc3cc4ccc(O)cc4[o+]c32)c(O)c1 | 40.9% (inactive)
19 | O=C(CSc1nnc(-c2ccc3nc(-c4ccc(Cl)cc4)[nH]c3c2)o1)Nc1ccc(Br)cc1 | -11.3% (active)
20 | COc1ccc(CN2[C@H](C(=O)NCc3ccc(C(=O)NO)cc3)Cc3c([nH]c4ccccc34)[C@H]2C2CC2)cc1 | 40.1% (inactive)

Row | SMILES | growth
21 | CCCn1c(O)c(N=Nc2nc(-c3cc4ccccc4oc3=O)cs2)c2cc(Br)ccc21 | 86.3% (inactive)
22 | Cc1ccc(-c2ccc(SCC(=O)Nc3ccc(S(N)(=O)=O)cc3Br)nn2)cc1 | -31.6% (active)
23 | O=C(Cn1cc(CSc2nnc3oc4ccccc4n23)nn1)Nc1cccc(Cl)c1 | 52.1% (inactive)
24 | Cc1ccc(-c2nc(Nc3ccc(S(N)(=O)=O)cc3)c3ccccc3n2)cc1 | 36.4% (inactive)
25 | COc1cc(/C=C/C(=O)c2ccc(F)cc2)ccc1Oc1nc(Nc2ccc(F)cc2)nc(N(C)C)n1 | 65.6% (inactive)
26 | C=C1CC[C@H](C(=C)C)[C@H]2C=C(C)C(=O)C3=C(C(=O)[C@@](C)(O)C3)[C@H]12 | -90.8% (active)
27 | CC(=O)Nc1ccc(-n2cnc3cc(-c4ccc(O)cc4)ccc32)cc1F | 55.1% (inactive)
28 | CN1CCO/C1=C(/NC(=O)c1ccc(Cl)cc1)[P+](c1ccccc1)(c1ccccc1)c1ccccc1 | 60.9% (inactive)
29 | O=C(NO)c1ccc(CNc2nc(-c3ccccc3)c3ccccc3n2)cc1 | -35.6% (active)
30 | Cc1ccc2nc(COc3ccc(C(=O)NNC(=S)NCCc4ccccc4)cc3)[nH]c2c1 | 9.55% (active)
31 | COc1ccc([C@H]2C(C(=O)c3ccc(Cl)cc3)C3(N[C@@H]2c2ccccc2)C(=O)Nc2ccc(Cl)cc23)cc1 (stereo not given in full) | -26.7% (active)
32 | Cc1ccc2nc(-c3ccc(-c4nnc(SCC(=O)Nc5ccc(Br)cc5)o4)cc3)[nH]c2c1 | 91.9% (inactive)
33 | CC(C)NC(=O)c1cc(-c2ccc(NC(=O)Nc3ccc(N4CCN(C)CC4)c(C(F)(F)F)c3)cc2)nc2cccnc12 | -74.8% (active)
34 | CCN1CCN(c2ccc(NC(=O)Nc3ccc(-c4cc(C(=O)NC)c5ncccc5n4)cc3)cc2C(F)(F)F)CC1 | -81.8% (active)
35 | COc1ccc2[nH]c(O)c(N=NC(=O)COc3ccc(NC(=O)Nc4ccc(Cl)c(Cl)c4)cc3)c2c1 | -47.4% (active)
36 | CN(C)c1ccc(/C=C/c2nc3ccccc3c(=O)n2CC(=O)Nc2ccccc2)cc1 | 15.3% (inactive)
37 | CN1CCN(Cc2ccc(C(=O)Nc3cccc(Nc4ccc5c(O)cccc5n4)c3)cc2C(F)(F)F)CC1 | -37.3% (active)
38 | COc1ccc(-c2nc(-c3ccccc3)c(-c3ccccc3)n2-c2ccc(S(=O)(=O)Nc3ncccn3)cc2)cc1OC | 56.6% (inactive)
39 | NC(=Nc1ccc(OCCCCCCCCn2ccnn2)cc1)c1ccccc1 | 74.2% (inactive)
40 | Cc1ccc(C(C)C)cc1NC(=O)c1ccccc1O | -4.4% (active)
